# Assay results published in article PMC7862700, “An all-to-all approach to the identification of sequence-specific readers for epigenetic DNA modifications on cytosine”.
# Legend:
# Test in all cases: DAPPL (digital affinity profiling via proximity ligation, sequencing); 10 mM Tris-HCl pH 7.5, 50 mM NaCl, 1 mM DTT, 4% glycerol, room temperature, 30 min; GST-TFs on glutathione beads, 16-mer random dsDNA library, 0.1% formaldehyde crosslink after washing; high values mean tight binding
# FLI1 = target: T1, FLI1 (Homo sapiens, UniProt Q01543 1-452); conditions: protein: recombinant; tags: N-terminal GST; dsDNA, one strand shown
# T1 sequence: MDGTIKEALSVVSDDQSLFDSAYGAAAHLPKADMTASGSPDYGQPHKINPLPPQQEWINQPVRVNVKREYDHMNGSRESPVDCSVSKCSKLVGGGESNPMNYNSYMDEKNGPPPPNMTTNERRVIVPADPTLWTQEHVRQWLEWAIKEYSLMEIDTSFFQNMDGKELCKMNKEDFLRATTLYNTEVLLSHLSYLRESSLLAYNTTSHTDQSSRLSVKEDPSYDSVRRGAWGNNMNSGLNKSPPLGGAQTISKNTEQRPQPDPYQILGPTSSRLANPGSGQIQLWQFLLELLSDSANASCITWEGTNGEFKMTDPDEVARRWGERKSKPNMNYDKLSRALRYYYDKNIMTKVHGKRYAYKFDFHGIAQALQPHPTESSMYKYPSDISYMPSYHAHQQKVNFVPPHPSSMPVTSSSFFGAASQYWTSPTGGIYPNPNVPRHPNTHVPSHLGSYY
# How it was run: (§1)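 Human transcription factors were made in yeast as GST fusions, captured on glutathione beads and barcoded with DNA. With a tag-only sample included, the pool was incubated with 200 nmole of a random double-stranded 16-mer DNA library in Tris/NaCl/DTT/glycerol buffer at room temperature for 30 min, then crosslinked with 0.1% formaldehyde after washing, ligated by proximity, amplified and sequenced. For binding signal, each hexamer's read frequency for a factor is divided by its frequency for the tag-only sample.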
# ELK1 = target: T2, ELK1 (Homo sapiens, UniProt P19419 1-428); conditions: protein: recombinant; tags: N-terminal GST; dsDNA, one strand shown
# T2 sequence: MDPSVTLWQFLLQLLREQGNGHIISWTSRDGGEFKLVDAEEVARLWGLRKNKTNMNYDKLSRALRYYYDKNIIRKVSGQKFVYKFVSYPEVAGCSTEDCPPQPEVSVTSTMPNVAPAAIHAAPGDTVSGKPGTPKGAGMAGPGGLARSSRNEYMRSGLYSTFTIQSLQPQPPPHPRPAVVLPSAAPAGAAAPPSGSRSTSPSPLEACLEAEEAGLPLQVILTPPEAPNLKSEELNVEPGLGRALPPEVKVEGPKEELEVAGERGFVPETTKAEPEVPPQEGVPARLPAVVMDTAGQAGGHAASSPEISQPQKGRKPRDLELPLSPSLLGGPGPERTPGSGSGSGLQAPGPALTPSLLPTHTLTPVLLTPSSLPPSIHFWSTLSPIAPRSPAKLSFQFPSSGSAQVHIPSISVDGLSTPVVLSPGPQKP
# How it was run: as §1
# GABPA = target: T3, GABPA (Homo sapiens, UniProt Q06546 1-454); conditions: protein: recombinant; tags: N-terminal GST; dsDNA, one strand shown
# T3 sequence: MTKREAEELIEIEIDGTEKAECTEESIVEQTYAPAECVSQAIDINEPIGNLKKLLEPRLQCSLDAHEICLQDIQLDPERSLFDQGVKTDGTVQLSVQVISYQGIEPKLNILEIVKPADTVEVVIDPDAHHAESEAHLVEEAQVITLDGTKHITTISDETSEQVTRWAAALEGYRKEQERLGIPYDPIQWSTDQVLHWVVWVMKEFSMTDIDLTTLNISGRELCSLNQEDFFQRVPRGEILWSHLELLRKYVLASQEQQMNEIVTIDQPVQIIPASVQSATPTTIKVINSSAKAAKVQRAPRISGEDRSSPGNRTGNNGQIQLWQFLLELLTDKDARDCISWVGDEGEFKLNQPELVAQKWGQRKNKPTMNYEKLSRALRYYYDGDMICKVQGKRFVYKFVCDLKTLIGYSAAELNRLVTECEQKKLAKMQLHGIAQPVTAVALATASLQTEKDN
# How it was run: as §1
# ERG = target: T4, ERG (Homo sapiens, UniProt P11308 1-479); conditions: protein: recombinant; tags: N-terminal GST; dsDNA, one strand shown
# T4 sequence: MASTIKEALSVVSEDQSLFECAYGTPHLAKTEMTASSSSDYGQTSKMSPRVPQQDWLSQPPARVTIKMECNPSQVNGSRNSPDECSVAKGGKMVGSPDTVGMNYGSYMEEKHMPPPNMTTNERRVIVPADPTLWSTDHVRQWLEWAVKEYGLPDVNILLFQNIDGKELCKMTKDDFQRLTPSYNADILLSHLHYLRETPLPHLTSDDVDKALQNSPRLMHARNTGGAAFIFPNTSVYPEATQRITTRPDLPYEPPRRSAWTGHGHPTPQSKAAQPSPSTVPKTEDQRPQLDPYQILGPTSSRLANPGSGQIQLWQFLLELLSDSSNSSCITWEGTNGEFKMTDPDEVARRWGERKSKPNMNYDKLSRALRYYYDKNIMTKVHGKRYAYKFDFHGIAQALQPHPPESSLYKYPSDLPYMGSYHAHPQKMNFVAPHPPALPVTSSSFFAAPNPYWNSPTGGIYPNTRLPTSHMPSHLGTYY
# How it was run: as §1
# ELF1 = ELF1 (Homo sapiens, UniProt P32519 1-619); conditions: protein: recombinant; tags: N-terminal GST; dsDNA, one strand shown
# Sequence of ELF1 (P32519 whole entry): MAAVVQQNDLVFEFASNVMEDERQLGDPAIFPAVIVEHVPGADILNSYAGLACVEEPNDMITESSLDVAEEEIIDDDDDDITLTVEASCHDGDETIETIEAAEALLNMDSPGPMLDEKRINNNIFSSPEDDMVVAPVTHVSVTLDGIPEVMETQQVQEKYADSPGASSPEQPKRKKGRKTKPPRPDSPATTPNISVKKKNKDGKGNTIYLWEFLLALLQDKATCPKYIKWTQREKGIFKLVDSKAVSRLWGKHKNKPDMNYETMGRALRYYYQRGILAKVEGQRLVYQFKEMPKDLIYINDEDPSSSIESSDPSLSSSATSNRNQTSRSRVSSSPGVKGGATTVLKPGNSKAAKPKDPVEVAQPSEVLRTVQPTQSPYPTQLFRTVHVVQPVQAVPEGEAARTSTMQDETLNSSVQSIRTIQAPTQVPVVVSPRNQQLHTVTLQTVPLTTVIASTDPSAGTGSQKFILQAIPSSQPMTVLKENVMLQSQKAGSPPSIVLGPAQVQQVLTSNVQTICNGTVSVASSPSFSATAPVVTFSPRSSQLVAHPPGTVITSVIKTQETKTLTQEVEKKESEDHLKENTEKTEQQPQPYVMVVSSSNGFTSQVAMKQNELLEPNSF
# How it was run: as §1
# EHF = target: T5, EHF (Homo sapiens, UniProt Q9NZC4 1-300); conditions: protein: recombinant; tags: N-terminal GST; dsDNA, one strand shown
# T5 sequence: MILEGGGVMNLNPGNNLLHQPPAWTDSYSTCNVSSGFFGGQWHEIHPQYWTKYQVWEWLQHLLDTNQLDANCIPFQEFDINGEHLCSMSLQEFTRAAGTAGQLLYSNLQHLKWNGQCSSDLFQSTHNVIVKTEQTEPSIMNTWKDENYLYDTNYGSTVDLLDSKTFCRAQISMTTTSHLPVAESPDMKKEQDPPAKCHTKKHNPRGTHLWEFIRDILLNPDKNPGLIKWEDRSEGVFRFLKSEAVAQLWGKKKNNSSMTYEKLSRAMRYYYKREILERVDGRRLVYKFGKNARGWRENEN
# How it was run: as §1
# SPI1 = SPI1 (Homo sapiens, UniProt P17947 1-270); conditions: protein: recombinant; tags: N-terminal GST; dsDNA, one strand shown
# How it was run: as §1
# SPIB = SPIB (Homo sapiens, UniProt Q01892 1-262); conditions: protein: recombinant; tags: N-terminal GST; dsDNA, one strand shown
# Sequence of SPIB (Q01892 whole entry): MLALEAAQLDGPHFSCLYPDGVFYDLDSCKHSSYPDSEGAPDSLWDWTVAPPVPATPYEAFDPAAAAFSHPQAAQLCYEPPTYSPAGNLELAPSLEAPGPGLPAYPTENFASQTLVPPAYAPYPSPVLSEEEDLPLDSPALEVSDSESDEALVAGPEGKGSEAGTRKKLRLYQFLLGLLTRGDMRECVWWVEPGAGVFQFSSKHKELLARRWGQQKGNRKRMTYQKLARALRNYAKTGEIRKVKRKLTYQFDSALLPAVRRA
# How it was run: as §1
# ELK3 = target: T6, ELK3 (Homo sapiens, UniProt P41970 1-407); conditions: protein: recombinant; tags: N-terminal GST; dsDNA, one strand shown
# T6 sequence: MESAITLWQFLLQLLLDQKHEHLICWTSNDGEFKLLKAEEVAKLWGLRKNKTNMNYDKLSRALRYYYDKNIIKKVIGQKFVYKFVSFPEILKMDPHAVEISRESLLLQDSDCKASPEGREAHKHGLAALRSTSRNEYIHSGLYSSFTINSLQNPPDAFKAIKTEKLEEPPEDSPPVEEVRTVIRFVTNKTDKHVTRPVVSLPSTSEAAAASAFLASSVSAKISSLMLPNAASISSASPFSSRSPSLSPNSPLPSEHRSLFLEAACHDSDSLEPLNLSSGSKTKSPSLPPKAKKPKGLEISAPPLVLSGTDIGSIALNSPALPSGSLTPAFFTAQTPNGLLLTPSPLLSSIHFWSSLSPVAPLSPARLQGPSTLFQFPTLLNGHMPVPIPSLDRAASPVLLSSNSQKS
# How it was run: as §1
# FEV = target: T7, FEV (Homo sapiens, UniProt Q99581 1-238); conditions: protein: recombinant; tags: N-terminal GST; dsDNA, one strand shown
# T7 sequence: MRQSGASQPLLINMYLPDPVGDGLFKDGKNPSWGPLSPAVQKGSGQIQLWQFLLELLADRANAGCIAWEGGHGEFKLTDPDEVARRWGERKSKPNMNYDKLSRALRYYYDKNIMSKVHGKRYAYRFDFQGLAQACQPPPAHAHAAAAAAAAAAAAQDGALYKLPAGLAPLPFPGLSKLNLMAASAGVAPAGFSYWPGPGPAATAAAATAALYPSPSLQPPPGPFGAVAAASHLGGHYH
# How it was run: as §1
# ETV5 = ETV5 (Homo sapiens, UniProt P41161 1-510); conditions: protein: recombinant; tags: N-terminal GST; dsDNA, one strand shown
# Sequence of ETV5 (P41161 whole entry): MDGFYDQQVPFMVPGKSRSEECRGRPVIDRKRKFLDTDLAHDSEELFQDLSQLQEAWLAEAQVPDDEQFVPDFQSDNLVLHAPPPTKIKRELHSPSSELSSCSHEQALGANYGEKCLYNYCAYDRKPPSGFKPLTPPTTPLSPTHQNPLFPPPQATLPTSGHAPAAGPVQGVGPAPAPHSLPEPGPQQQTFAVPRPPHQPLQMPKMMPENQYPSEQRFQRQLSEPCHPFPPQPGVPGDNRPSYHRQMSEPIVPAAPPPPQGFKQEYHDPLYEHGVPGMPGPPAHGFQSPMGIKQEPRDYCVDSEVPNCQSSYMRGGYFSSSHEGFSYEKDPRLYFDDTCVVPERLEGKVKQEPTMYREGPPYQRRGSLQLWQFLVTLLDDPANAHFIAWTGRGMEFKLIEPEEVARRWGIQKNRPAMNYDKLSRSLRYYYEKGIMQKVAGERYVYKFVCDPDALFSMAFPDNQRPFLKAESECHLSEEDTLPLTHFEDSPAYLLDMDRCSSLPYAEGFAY
# How it was run: as §1
# HSF1 = HSF1 (Homo sapiens, UniProt Q00613 1-529); conditions: protein: recombinant; tags: N-terminal GST; chain copies: 3; dsDNA, one strand shown
# Sequence of HSF1 (Q00613 whole entry): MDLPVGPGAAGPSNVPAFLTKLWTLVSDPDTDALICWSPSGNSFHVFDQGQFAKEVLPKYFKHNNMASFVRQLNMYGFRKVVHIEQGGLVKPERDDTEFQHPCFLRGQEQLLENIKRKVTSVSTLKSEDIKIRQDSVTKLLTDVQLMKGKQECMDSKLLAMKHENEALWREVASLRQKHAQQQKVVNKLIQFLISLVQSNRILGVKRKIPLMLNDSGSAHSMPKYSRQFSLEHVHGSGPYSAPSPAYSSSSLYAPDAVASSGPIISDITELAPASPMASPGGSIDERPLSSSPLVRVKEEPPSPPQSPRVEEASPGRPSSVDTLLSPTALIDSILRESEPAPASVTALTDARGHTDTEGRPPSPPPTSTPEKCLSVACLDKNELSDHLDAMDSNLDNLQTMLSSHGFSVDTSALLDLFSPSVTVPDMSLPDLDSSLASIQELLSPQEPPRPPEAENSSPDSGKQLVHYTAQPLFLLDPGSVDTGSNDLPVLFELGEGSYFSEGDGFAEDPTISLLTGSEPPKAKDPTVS
# How it was run: as §1
# SPIC = target: T8, SPIC (Homo sapiens, UniProt Q8N5J4 1-248); conditions: protein: recombinant; tags: N-terminal GST; dsDNA, one strand shown
# T8 sequence: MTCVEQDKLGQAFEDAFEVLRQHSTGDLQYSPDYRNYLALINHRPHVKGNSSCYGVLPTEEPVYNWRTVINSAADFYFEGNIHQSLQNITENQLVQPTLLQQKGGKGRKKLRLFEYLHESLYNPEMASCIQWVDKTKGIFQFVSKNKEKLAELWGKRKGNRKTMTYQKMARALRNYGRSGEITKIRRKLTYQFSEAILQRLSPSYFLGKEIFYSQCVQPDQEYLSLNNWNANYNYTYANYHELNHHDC
# How it was run: as §1
# ELF4 = ELF4 (Homo sapiens, UniProt Q99607 1-663); conditions: protein: recombinant; tags: N-terminal GST; dsDNA, one strand shown
# Sequence of ELF4 (Q99607 whole entry): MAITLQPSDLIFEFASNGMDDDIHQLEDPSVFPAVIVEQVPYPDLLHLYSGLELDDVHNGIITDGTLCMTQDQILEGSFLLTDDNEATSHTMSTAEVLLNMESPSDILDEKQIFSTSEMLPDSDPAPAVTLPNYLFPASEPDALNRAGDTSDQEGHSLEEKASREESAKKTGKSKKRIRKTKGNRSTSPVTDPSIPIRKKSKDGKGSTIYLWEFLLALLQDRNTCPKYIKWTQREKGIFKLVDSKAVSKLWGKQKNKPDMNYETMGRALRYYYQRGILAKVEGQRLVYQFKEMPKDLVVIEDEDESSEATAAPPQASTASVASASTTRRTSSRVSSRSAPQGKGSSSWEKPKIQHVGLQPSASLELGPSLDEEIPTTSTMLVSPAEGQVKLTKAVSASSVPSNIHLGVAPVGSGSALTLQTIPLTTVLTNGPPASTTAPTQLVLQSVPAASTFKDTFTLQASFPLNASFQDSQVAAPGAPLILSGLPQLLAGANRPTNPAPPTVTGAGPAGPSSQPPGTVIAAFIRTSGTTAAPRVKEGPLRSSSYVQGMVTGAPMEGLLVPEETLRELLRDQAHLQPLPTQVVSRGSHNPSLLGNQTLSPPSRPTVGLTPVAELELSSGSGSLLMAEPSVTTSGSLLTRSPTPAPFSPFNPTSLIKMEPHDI
# How it was run: as §1
# ELK4 = target: T9, ELK4 (Homo sapiens, UniProt P28324-2 1-405); conditions: protein: recombinant; tags: N-terminal GST; dsDNA, one strand shown
# T9 sequence: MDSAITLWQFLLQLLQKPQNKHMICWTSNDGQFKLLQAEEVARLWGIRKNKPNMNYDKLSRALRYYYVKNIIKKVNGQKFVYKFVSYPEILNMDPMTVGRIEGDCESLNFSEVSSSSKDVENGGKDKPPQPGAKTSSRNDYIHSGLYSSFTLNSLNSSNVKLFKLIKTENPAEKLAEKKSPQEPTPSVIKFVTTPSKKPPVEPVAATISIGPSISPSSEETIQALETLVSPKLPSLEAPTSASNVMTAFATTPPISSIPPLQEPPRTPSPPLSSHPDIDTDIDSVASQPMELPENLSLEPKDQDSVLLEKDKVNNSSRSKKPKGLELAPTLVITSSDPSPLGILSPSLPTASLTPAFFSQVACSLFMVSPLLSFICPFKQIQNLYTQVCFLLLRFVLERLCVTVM
# How it was run: as §1
# ETV2 = target: T10, ETV2 (Homo sapiens, UniProt O00321 1-342); conditions: protein: recombinant; tags: N-terminal GST; dsDNA, one strand shown
# T10 sequence: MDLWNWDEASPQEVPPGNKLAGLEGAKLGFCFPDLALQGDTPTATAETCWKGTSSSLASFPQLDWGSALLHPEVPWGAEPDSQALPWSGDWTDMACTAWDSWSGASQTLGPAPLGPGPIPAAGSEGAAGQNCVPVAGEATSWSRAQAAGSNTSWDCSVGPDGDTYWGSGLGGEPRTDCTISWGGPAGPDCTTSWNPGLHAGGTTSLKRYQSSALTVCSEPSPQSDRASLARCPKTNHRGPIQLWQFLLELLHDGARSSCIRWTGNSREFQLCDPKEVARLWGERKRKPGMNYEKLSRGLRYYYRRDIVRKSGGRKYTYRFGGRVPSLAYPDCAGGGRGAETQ
# How it was run: as §1
# ELF3 = target: T11, ELF3 (Homo sapiens, UniProt P78545 1-371); conditions: protein: recombinant; tags: N-terminal GST; dsDNA, one strand shown
# T11 sequence: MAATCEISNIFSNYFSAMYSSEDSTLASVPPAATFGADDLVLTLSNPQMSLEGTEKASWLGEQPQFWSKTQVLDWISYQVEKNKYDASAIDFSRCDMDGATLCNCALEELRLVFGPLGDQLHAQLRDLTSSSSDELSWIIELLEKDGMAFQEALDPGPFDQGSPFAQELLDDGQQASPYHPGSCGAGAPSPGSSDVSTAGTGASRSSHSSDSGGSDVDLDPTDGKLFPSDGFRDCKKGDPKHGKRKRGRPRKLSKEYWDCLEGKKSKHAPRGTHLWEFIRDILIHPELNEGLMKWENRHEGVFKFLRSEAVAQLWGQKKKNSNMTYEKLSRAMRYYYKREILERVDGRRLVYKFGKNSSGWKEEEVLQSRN
# How it was run: as §1
# CRX = CRX (Homo sapiens, UniProt O43186 1-299); conditions: protein: recombinant; tags: N-terminal GST; dsDNA, one strand shown
# Sequence of CRX (O43186 whole entry): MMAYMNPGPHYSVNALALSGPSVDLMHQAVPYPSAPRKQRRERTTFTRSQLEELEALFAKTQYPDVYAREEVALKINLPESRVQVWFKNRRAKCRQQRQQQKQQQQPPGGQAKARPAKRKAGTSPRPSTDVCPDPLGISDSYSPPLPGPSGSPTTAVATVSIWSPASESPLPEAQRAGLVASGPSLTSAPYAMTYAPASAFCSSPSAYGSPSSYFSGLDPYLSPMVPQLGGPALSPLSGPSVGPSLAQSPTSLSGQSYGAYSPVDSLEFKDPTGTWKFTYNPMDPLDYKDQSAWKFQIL
# How it was run: as §1
# ETV1 = ETV1 (Homo sapiens, UniProt P50549 1-477); conditions: protein: recombinant; tags: N-terminal GST; dsDNA, one strand shown
# Sequence of ETV1 (P50549 whole entry): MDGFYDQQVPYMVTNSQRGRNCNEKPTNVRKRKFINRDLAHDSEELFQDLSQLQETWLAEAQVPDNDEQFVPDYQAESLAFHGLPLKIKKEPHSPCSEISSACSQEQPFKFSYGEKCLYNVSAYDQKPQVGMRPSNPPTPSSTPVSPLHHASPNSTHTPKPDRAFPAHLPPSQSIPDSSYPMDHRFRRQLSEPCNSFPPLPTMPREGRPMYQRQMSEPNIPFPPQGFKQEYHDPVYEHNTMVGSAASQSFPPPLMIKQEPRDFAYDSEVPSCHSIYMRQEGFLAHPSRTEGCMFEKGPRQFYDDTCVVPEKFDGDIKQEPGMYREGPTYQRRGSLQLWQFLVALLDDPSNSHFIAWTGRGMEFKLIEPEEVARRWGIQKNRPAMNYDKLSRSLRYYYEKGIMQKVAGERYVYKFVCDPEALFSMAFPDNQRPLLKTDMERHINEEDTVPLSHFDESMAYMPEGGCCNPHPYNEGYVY
# How it was run: as §1
sequence,measurement,setting,value
TATGCA,binding signal,FLI1,"1.24 fold enrichment (6-mer frequency, TF over GST control)"
same,binding signal,ELK1,"1.24 fold enrichment (6-mer frequency, TF over GST control)"
same,binding signal,GABPA,"1.24 fold enrichment (6-mer frequency, TF over GST control)"
same,binding signal,ERG,"1.26 fold enrichment (6-mer frequency, TF over GST control)"
same,binding signal,ELF1,"1.18 fold enrichment (6-mer frequency, TF over GST control)"
same,binding signal,EHF,"1.12 fold enrichment (6-mer frequency, TF over GST control)"
same,binding signal,SPI1,"1.34 fold enrichment (6-mer frequency, TF over GST control)"
same,binding signal,SPIB,"1.25 fold enrichment (6-mer frequency, TF over GST control)"
same,binding signal,ELK3,"1.15 fold enrichment (6-mer frequency, TF over GST control)"
same,binding signal,FEV,"1.26 fold enrichment (6-mer frequency, TF over GST control)"
same,binding signal,ETV5,"1.18 fold enrichment (6-mer frequency, TF over GST control)"
same,binding signal,HSF1,"1.1 fold enrichment (6-mer frequency, TF over GST control)"
same,binding signal,SPIC,"1.24 fold enrichment (6-mer frequency, TF over GST control)"
same,binding signal,ELF4,"1.27 fold enrichment (6-mer frequency, TF over GST control)"
same,binding signal,ELK4,"1.37 fold enrichment (6-mer frequency, TF over GST control)"
same,binding signal,ETV2,"1.37 fold enrichment (6-mer frequency, TF over GST control)"
same,binding signal,ELF3,"1.25 fold enrichment (6-mer frequency, TF over GST control)"
same,binding signal,CRX,"1.22 fold enrichment (6-mer frequency, TF over GST control)"
same,binding signal,ETV1,"1.19 fold enrichment (6-mer frequency, TF over GST control)"
